High-throughput results: PubChem, several laboratories
NR3A LBD binder: modulates the human NR3A ligand-binding domain | NR3A LBD differential scanning fluorimetry, Tm shift; 0% = protein alone, 100% = glycine-bound protein | Tm shift relative to glycine control, % at 25 µM | 340,000 tested, 2.5% active | AID 1259313;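 active = melting temperature shift of at least 10% of the positive control shift, at one fixed dose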
SKN-1 block: blocks SKN-1 activity in C. elegans | AID 624304 | 360,000 tested, 0.49% active | C. elegans VP596 Pgst-4::GFP/RFP ratio, acrylamide-induced, 24 h | inhibition, % at 21.8 µM;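 active = interference check ratio from 0.5 to 1.5 plus GFP to RFP signal ratio inhibition reaching or exceeding a fixed threshold, cut at about 30% in these data, passing the limit was not always enough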
esBAF inh: SWI/SNF esBAF complex inhibition. reporter increase, % at 12.5 µM. 350,000 tested, 2% active. mouse ES cells, Bmi1-luciferase knock-in reporter, 24 h; 100% = twice the neutral-well signal. AID 602393; in the data active = activation above about 40%; inconclusive = no clear call, values can overlap the other calls;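 also: 0% = median of the plate's neutral control wells and 100% = double that signal; a rise in the Bmi1 reporter signal indicates esBAF inhibition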
SMARCA2 act: increases SMARCA2 function in MMTV reporter cells; MG213 cells, MMTV-luciferase reporter, dexamethasone, overnight; activation, % at 9.1 µM; 370,000 tested, 1% active; in the data active = activation above about 7.8%;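 also: 0% = vehicle wells and 100% = reference activator wells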
NadD block: inhibitors of Staphylococcus aureus NadD. 360,000 tested, 0.78% active. inhibition, % at 20 µM. purified NadD enzyme, colorimetric absorbance read-out; in the data active = inhibition above about 26%
Vif inh: blocks HIV Vif function; HEK293T cells, Vif self-association by quenched fluorescence, imaging, 24 h; inhibition, % at 7.49 µM; 340,000 tested, 0.35% active; in the data active = inhibition above about 50%, passing the limit was not always enough; inconclusive = no clear call, values can overlap the other calls; inactive = below about 31%
SMARCA2 conf: confirmation of SMARCA2 (BRM) function activators | 3,500 tested, 30% active | MG213 cells, MMTV-luciferase with dexamethasone, luminescence, overnight; MG213 cells expressing E1A, Rb sequestered; DMSO wells 0%, reference activator 100% | shares compounds with SMARCA2 act | AID 652260 | activation, % at 9.1 µM;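 active = activation above its plate's cutoff, the mean activation of tested wells plus 3 SD, cut at about 7.9% in these data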
GAL4-VP16 Luc: counter-screen for SMARCA2 activators: GAL4-VP16 luciferase reporter activation. shares compounds with SMARCA2 act. HEK293 GAL4-VP16 pG5luc reporter, luciferase luminescence; scaled: DMSO wells 0%, SAHA wells 100%. activation, % at 9.1 µM. 3,500 tested, 41% active. AID 686939;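 active = activation above the solvent-only control well mean plus 3 SD, averaged across control plates, cut at about 5.2% in these data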
Active calls of the source: *; ? = inconclusive; / = no result shown; + = active, no number. Rows were chosen to be rich in hits. Some 5.2% of all compounds tested hit in one or more screens of this group.

SMILES | NR3A LBD binder | SKN-1 block | esBAF inh | SMARCA2 act | NadD block | Vif inh | SMARCA2 conf | GAL4-VP16 Luc
COc1ccccc1NC(=O)c1sc2nc(-c3ccco3)ccc2c1N | 1.1 | 23.4 | -7.4 | / | 24.2 | -1.3 | / | /
CCCC/C=C1\CCc2c([nH]c3ccccc23)C1=O | -0.4 | 11.1 | ? | 0.3 | -8.4 | 4.2 | / | /
O=C1c2ccccc2C(=O)C1c1ccc(Br)cc1 | -1.0 | -0.5 | -0.9 | -0.2 | -4.5 | -3.8 | / | /
CS(=O)(=O)Nc1ccc2c(c1)[C@@H]1C[C@H](CC(=O)NCc3cccnc3)O[C@H](CO)[C@@H]1O2 | / | / | 3.6 | / | / | / | / | /
O=C(Cc1ccccc1)N[C@H]1CC[C@@H](CC(=O)N2CCOCC2)O[C@H]1CO | / | / | -2.9 | / | / | / | / | /
O=C(COC(=O)c1cccc(NC(=O)c2ccco2)c1)c1ccc(Br)cc1 | 2.6 | 15.7 | 21.0 | 8.1* | -5.6 | -6.7 | 9.5* | 4.5
Cc1ccc(S(=O)(=O)N(C)C[C@@H]2OCCCC[C@@H](C)Oc3ccc(NC(=O)CCC(F)(F)F)cc3C(=O)N([C@H](C)CO)C[C@@H]2C)cc1 | / | / | 4.4 | / | / | / | / | /
Cc1c(F)cccc1NS(=O)(=O)c1ccccc1C#N | -0.1 | 10.3 | -7.0 | 9.2* | -0.7 | -2.5 | -3.3 | 0.5
O=C1CCCCC1Sc1nnc(Nc2ccccc2)s1 (centres undefined) | 5.2 | 3.2 | 71.3* | 8.8* | -0.7 | -1.2 | 1.1 | 7.7*
CO[C@H]1CC[C@@H]2CCOc3ccc(C#N)cc3C(=O)N(C)C[C@H](C)C(=O)N(C)C[C@@H]1O2 | / | / | -1.6 | / | / | / | / | /
Cc1noc(C)c1NC(=O)Nc1ccc2c(c1)CC(=O)N([C@@H](C)CO)C[C@H](C)[C@@H](CN(C)Cc1ccc(-c3ccccc3)cc1)O2 | / | / | -4.8 | / | / | / | / | /
O=C(CC1OC(=O)c2ccccc21)Nc1ccccc1N1CCOCC1 (centres undefined) | -0.8 | -5.6 | -3.4 | 1.1 | 4.3 | -1.6 | / | /
Cc1cc(/C=C2/NC(=S)NC2=O)c(C)n1-c1cccnc1 | 0.2 | 20.0 | ? | 2.1 | 2.3 | -11.5 | / | /
COc1cc(SC)ccc1C(=O)Nc1ccc(C)cc1C | 3.8 | -5.8 | / | 8.1* | -8.1 | -6.1 | 13.2* | 14.3*
CC(C)NC(=O)Nc1ccc2c(c1)C(=O)N([C@@H](C)CO)C[C@@H](C)[C@@H](CN(C)S(C)(=O)=O)OCCCC[C@@H](C)O2 | / | / | -4.5 | / | / | / | / | /
FC(F)(F)c1ccccc1Cc1c(-c2cccc(Cl)c2)nc2c3ccccc3ccn12 | / | 27.6 | / | 8.2* | 23.0 | / | -4.2 | 0.8
CCCCc1nc2cc(C(=O)N3CCC(O)CC3)ccc2o1 | -0.3 | -6.4 | 10.1 | 5.6 | 1.7 | -2.6 | / | /
O=C1NC(c2ccc(Br)cc2)=N/C1=C/c1ccco1 | 4.4 | 3.8 | / | 8.1* | 3.5 | 3.7 | 7.7 | 10.7*
C=CCOC(=O)c1sc(NC(=O)c2ccco2)nc1C | -3.9 | 11.9 | 6.3 | 8.0* | -2.6 | -3.3 | 18.5* | 6.7*
COc1ccc(NC(=O)c2ccc3c(c2)NC(=O)CS3)cc1S(=O)(=O)Nc1ccc(Br)cc1 | 4.7 | -15.2 | -0.4 | 1.5 | -0.2 | 19.5 | / | /
Cn1nc2c3ccccc3n(Cc3ccccc3)c2nc1=S | 0.2 | 0.1 | / | 9.1* | -1.4 | 0.0 | 10.2* | 3.7
Cc1ccc(C2CC(c3ccccc3)=NN2c2ccc(S(N)(=O)=O)cc2)cc1 (centres undefined) | / | 2.3 | 4.8 | -4.2 | 15.5 | / | / | /
CNC(=S)NNC(=O)c1sc2cc(C(F)(F)F)cnc2c1-c1ccccn1 | 0.3 | 1.0 | / | 8.0* | -4.4 | 1.9 | 1.2 | 1.6
CO[C@H]1CN(C)C(=O)c2ccc(NC(=O)c3ccccc3F)cc2OC[C@@H](C)NC[C@@H]1C | / | / | -0.1 | / | / | / | / | /
Cc1ccc(S(=O)(=O)N(C)Cc2ccc(C(=O)N/N=C3\CC(=O)CC(C)(C)C3)cc2)cc1 | -2.4 | -0.8 | / | 10.4* | -0.6 | -1.8 | -0.7 | 0.4
SMILES | NR3A LBD binder | SKN-1 block | esBAF inh | SMARCA2 act | NadD block | Vif inh | SMARCA2 conf | GAL4-VP16 Luc
Cc1cc(C)cc(NC(=O)CCN2CC(C)OC(C)C2)c1 (centres undefined) | -11.2 | 2.9 | 2.5 | 8.4* | 0.4 | 12.8 | -2.9 | 2.0
CCn1c(SCC(N)=O)nc2ccccc2c1=O | -1.0 | 3.6 | 6.4 | 8.0* | 4.2 | -4.7 | -1.9 | -0.1
COc1ccc(C(C)=NNc2ccc([N+](=O)[O-])cc2S(=O)(=O)Nc2ccccc2C(=O)O)c(OC)c1 | 9.1 | -1.2 | / | 0.8 | 17.0 | 5.4 | / | /
Cc1noc(C)c1S(=O)(=O)N(C)C[C@@H]1Oc2ccc(NS(C)(=O)=O)cc2CC(=O)N([C@H](C)CO)C[C@H]1C | / | / | -7.1 | / | / | / | / | /
Cc1cc(C)cc(NS(=O)(=O)c2c(C(=O)N3CCOCC3)c(C)n(C)c2C)c1 | 0.3 | -2.4 | -9.1 | 10.1* | -4.4 | -2.6 | -0.3 | 0.1
CCn1c(/C=C/c2ccccc2)nc2ccccc21 | -1.1 | 20.6 | -7.3 | 9.2* | -3.1 | -11.3 | 10.7* | 10.7*
COc1ccnc(Oc2ccc3ccccc3c2)c1C#N | 1.9 | -1.8 | / | 14.0* | -4.1 | 0.3 | 5.6 | 7.9*
O=C(C[C@@H]1CC[C@H](NS(=O)(=O)c2ccc(F)cc2)[C@@H](CO)O1)NCc1ccc(Cl)c(Cl)c1 | / | / | 23.8 | / | / | / | / | /
CC(C)(C)C(=O)Nc1ccnn1C1CCN(C(=O)c2ccc(Cl)cc2F)CC1 | 1.0 | 11.6 | 1.8 | 13.9* | 0.9 | -3.6 | -1.4 | 1.5
CCOc1ccc(NC(=O)NN2C(C)CCCC2C)cc1 (centres undefined) | -0.7 | -7.8 | -4.0 | 14.7* | 0.3 | -2.0 | -4.8 | 0.4
CCCn1c(C)cc(C(=O)Cn2nnc3ccccc3c2=O)c1C | -0.9 | -4.9 | / | 9.1* | -6.4 | 2.4 | 10.1* | 7.3*
CC(=O)N1CC[C@@H]2[C@@H](CO)N(C)c3ccc(-c4cccc(F)c4)cc3[C@@H]21 | / | / | 1.0 | / | / | / | / | /
Cc1cc2c([nH]c3ccccc32)c2c1OC(C)(C)C=C2 | 16.2* | 9.1 | 91.7* | 8.3* | 2.3 | -5.5 | 14.4* | 7.9*
CN(C)c1ccc(/C=C/C(=O)c2ccc3c(c2)OCO3)cc1 | 1.2 | 17.9 | 10.4 | 8.0* | 3.4 | + | 0.7 | 3.0
O=C(NC1CCC1)c1ccc(C#CC2CC2)c[n+]1[O-] | / | / | / | 15.0* | / | / | 11.3* | 5.2*
COc1ccc(CCN2CC(C(=O)N(C)Cc3ccccc3OC)CCC2=O)cc1 (centres undefined) | -1.1 | 13.2 | -0.8 | 8.6* | 1.2 | -23.5 | -5.2 | -0.7
Clc1ccc2c(N/N=C/c3ccccc3Br)ccnc2c1 | 4.1 | 28.0 | / | -2.2 | 14.6 | -2.3 | / | /
O=C(NN=C1CCCCCCCCCCC1)c1ccccc1F | -7.5 | 2.9 | / | 17.4* | 2.4 | -2.2 | -1.0 | 1.9
